Screening results as filed in PubChem.
An excerpt weighted towards active compounds, which were near 11% of everything screened.
hNpr1 antagonist: human Npr1 receptor antagonism | P16066 | HEK293 hNpr1 GloSensor cGMP, ANP-stimulated luminescence | Potency, µM (series often up to 46.3 µM), for the others: at the highest dose activity change, negative = inhibition, most hits filed as inhibitors | 76,000 compounds, 1.6% hits; calls by dose curve; further: on the % scale 0 is the no-effect control and ±100 the full control effect; nearly all actives have a fitted effect of over 60% in size
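Compound pre-incubated 30 min at room temperature on GloSensor-loaded HEK293 cells stably carrying hNpr1 and the pGS-40F cGMP biosensor. Stimulation uses hNppA at 0.1 nM final; luminescence is taken at baseline and 20 min post-agonist.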
HEK293 tox: cytotoxic compounds in HEK 293 cells; HEK 293 viability, ATP luminescence (CellTiter-Glo), 48-72 h; Potency, µM (doses to about 115 µM), inactives show at the highest dose activity change, negative = cytotoxicity, usual class: inhibitors; 94,000 compounds, 6.6% hits; further: on the % scale 0 is the no-effect control and ±100 the full control effect; nearly all actives have a fitted effect of over 60% in size
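Pintool-delivered compounds were incubated with HEK 293 cells (250 cells/well) at 37 degree Celsius for 48 or 72 hr. ATP-dependent luminescence (CellTiter-Glo) then reported remaining viable cells.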
Luciferase inh: blocks purified firefly luciferase enzyme activity | purified P. pyralis luciferase, luminescence, biochemical | Potency, µM (series often up to 115 µM), most hits filed as inhibitors | 76,000 compounds, 2.5% hits | AID 1347043; further: on the % scale 0 is the no-effect control and ±100 the full control effect; nearly all actives have a fitted effect of over 65% in size
Target sequence (P08659 whole entry, looked up): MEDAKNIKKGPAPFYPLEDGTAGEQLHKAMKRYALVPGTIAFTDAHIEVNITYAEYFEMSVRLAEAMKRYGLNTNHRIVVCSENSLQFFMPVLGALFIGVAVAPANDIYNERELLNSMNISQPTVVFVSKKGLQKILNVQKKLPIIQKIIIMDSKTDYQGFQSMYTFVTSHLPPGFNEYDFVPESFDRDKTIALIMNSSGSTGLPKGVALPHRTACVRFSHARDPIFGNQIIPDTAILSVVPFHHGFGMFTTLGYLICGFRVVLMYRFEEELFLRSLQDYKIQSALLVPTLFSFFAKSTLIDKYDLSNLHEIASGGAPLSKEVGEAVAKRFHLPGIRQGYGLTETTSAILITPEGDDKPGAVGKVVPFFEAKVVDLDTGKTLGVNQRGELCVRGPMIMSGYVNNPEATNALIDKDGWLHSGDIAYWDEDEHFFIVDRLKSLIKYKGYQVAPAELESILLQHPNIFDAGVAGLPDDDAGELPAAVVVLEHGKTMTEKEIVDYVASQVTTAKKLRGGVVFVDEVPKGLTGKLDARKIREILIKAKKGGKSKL
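Luminescence read by CCD imager after adding enzyme (10nM final) to wells holding compound, titrated in qHTS. Substrates 10uM each D-luciferin and ATP; buffer 50mM Tris acetate pH 7.5, 10mM Mg acetate, Tween-20, BSA.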
NIH3T3 tox: kills NIH 3T3 cells | NIH 3T3 viability, CellTiter-Glo ATP luminescence, 48-72 h | Potency, µM (top dose mostly 96.7 µM), for the others: top-dose activity change, negative = cytotoxicity, most hits filed as inhibitors | 94,000 compounds, 4.3% hits | AID 1345082; further: on the % scale 0 is the no-effect control and ±100 the full control effect; nearly all actives have a fitted effect of over 55% in size
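NIH 3T3 cells at 400 cells/well received 23 nL of compound by pintool and were incubated 48 or 72 h at 37 °C. Viability was read as ATP-coupled CellTiter-Glo luminescence.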
NPR1 antag cnf: confirmation of human Npr1 natriuretic peptide receptor antagonists; shares compounds with hNpr1 antagonist; HEK293 hNpr1 cGMP GloSensor luminescence, ANP-stimulated; Potency, µM (highest dose often 57.6 µM), for inactives: at the top dose activity change, negative = inhibition, hits mostly inhibitors; 1,400 compounds, 76% hits; AID 1347044; calls by dose curve; further: nearly all actives have a fitted effect of over 70% in size
NPR2 antag: selectivity test of Npr1 antagonists against human Npr2; HEK293 hNpr2 GloSensor cGMP luminescence, CNP-stimulated; 1,400 compounds, 67% hits; Potency, µM (highest dose often 57.6 µM), for the others: at the top dose activity change, negative = inhibition, hits mostly inhibitors; shares compounds with hNpr1 antagonist; calls by dose curve; further: nearly all actives have a fitted effect of over 70% in size
FLuc inh counter: FLuc enzyme inhibition, Npr1 counter-screen | shares compounds with hNpr1 antagonist | purified FLuc enzyme, luminescence, Km substrate | Potency, µM (top dose mostly 57.6 µM), inactives show at the top dose activity change, negative = inhibition, usual class: inhibitors | 1,400 compounds, 0.7% hits | AID 1347047; further: 0% is about no effect
GloSensor cGMP: control cell line activity, Npr1 antagonist counter-screen. HEK293 GloSensor cGMP, SNP-stimulated, luminescence. shares compounds with hNpr1 antagonist. Potency, µM (top dose mostly 57.6 µM), inactives show at the highest dose activity change, negative = inhibition, hits mostly inhibitors. AID 1347051. 1,400 compounds, 69% hits; calls by dose curve; further: on the % scale 0 is the no-effect control and ±100 the full control effect; nearly all actives have a fitted effect of over 70% in size
Active calls of the source: *; [ ] = dose if it differs, or a comment. Unless noted, the call rests on the fitted dose curve; in most records, active means well fitted curve in the direction sought with a large enough effect; inconclusive means small, poorly fitted or top-dose-only effect, or another doubt; inactive means no such curve, though single readings can be large; an effect the other way counts as inactive or inconclusive. Potency means the concentration at half of the fitted maximal effect.

O=C(NCc1ccc(F)cc1)c1nc2sccn2c1-c1ccccc1 was read as HEK293 tox -7.4% and NIH3T3 tox -24.3%.
`COCCN1C(=O)CCC2(CNC(=O)COc3ccc(F)cc3)CCCC=C12` (stereo not given) gave hNpr1 antagonist 3.0%, HEK293 tox -0.8%, Luciferase inh inactive and NIH3T3 tox -11.2%.
O=C(Nc1ccc(F)cc1)C1CCc2nc(N3CCN(C(=O)C4CCC4)CC3)sc2C1 (stereo not given) was read as hNpr1 antagonist 3.55µM*, HEK293 tox 10µM*, Luciferase inh inactive, NIH3T3 tox inconclusive, NPR1 antag cnf 7.69µM*, NPR2 antag 10.9µM*, FLuc inh counter -20.2% and GloSensor cGMP 9.68µM*.
Screening COc1ccc(NC(=O)CCC2CCN(S(=O)(=O)c3ccccc3F)CC2)c(OC)c1 returned HEK293 tox inconclusive and NIH3T3 tox -28.2%.
`COc1ccc(C(=O)Nc2ccc(-c3noc([C@@H]4CCCN4Cc4ccc(F)c(F)c4)n3)cn2)cc1` gave hNpr1 antagonist 10µM*, HEK293 tox inconclusive, Luciferase inh inactive, NIH3T3 tox inconclusive, NPR1 antag cnf 7.69µM*, NPR2 antag 9.68µM*, FLuc inh counter -16.0% and GloSensor cGMP 8.62µM*.
`Nc1nc(C2CC(O)C2)cc(N2CCC(Cc3ccc(F)cc3)CC2)n1` (stereo not given) gave hNpr1 antagonist 11.2µM*, HEK293 tox inconclusive, Luciferase inh inactive, NIH3T3 tox 15.8µM*, NPR1 antag cnf 19.3µM*, NPR2 antag 19.3µM*, FLuc inh counter 0.9% and GloSensor cGMP 12.2µM*.
COC(=O)C1=C(C)N=C2SC=C(CC(=O)N3CCC(C)CC3)N2C1c1cccc(OC)c1 (stereo not given) was read as hNpr1 antagonist inconclusive, HEK293 tox 39.8µM*, Luciferase inh inactive, NIH3T3 tox inconclusive, NPR1 antag cnf inconclusive, NPR2 antag 19.3µM*, FLuc inh counter -1.0% and GloSensor cGMP -6.4%.
`COc1ccccc1CN1CCCn2nc(C)c(-c3ccccc3C(N)=O)c21` gave hNpr1 antagonist 14.1µM*, HEK293 tox 22.4µM*, Luciferase inh inactive, NIH3T3 tox inconclusive, NPR1 antag cnf 12.5µM*, NPR2 antag 31.4µM*, FLuc inh counter 1.0%[86.2 µM] and GloSensor cGMP 9.94µM*.
For CCOC(=O)CNC(=O)c1cc(-c2ccc(Cl)cc2)cn1C the results were hNpr1 antagonist -16.1%, HEK293 tox -16.3%, Luciferase inh inactive and NIH3T3 tox -26.9%.
O=C(c1ccc2c(c1)OCO2)N1CCC2(CC1)N=C(c1ccc(Br)cc1)NO2 was read as hNpr1 antagonist 12.6µM*, HEK293 tox inconclusive, Luciferase inh inactive, NIH3T3 tox inconclusive, NPR1 antag cnf 21.7µM*, NPR2 antag 19.3µM*, FLuc inh counter -2.1% and GloSensor cGMP 17.2µM*.
For Cc1ccc(CN2CCc3nc(C(=O)Nc4ccc(Cl)cc4)oc3CC2)cc1 the results were hNpr1 antagonist 14.1µM*, HEK293 tox inconclusive, Luciferase inh inactive, NIH3T3 tox inconclusive, NPR1 antag cnf 11.1µM*, NPR2 antag 9.94µM*, FLuc inh counter 0.4%[86.2 µM] and GloSensor cGMP 14µM*.
